By cell viability is commonly meant a read-out of living cells in per cent, often relative to untreated cells.

From the supplement of paper PMC10981050 come the findings set out here.

The structures appear in SMILES notation. “And” between values parts separate entries of the source, which are not always exact repeats. Identical values can stand only once. Counter-ions that a name gives are not always drawn.

Holding throughout (assay): cell viability relative to vehicle control; higher = less cytotoxic
What all share (conditions): 10 µM

In one assay the test system is K562. The procedure, abridged: (§1)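 Screening covered the Selleck bioactive, kinase and epigenetic probe libraries, less identity-inconsistent compounds, on CRISPR-edited mutant clones and isogenic wild-type clones of four leukaemia lines. Cells, at 2000 per well in 50 µL medium, received a single 10 µM acoustically dispensed dose. After 48 h the supernatant was removed and CellTiter-Glo luminescence was read. Viability was analysed in Genedata Screener as percent of the on-plate vehicle control.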

The next assay deals with MARIMO. The procedure, abridged:
as §1

A further assay has as its system MOLM14. The procedure, abridged:
as §1

For the next assay, the system named is OCI-AML2. The procedure, abridged: as §1

As to `CS(=O)(=O)N1CCc2c(-c3cnc(N)nc3)nc(N3CCOCC3)nc21`, the cell viability with K562 (SRSF2 genotype: SRSF2 P95H/wt) was 56.4% and 67%; in the assay with K562 (SRSF2 genotype: SRSF2 wt/wt), 66.8%; in the assay with MARIMO (SRSF2 genotype: SRSF2 P95H/wt), 53.6%; in the assay with MARIMO (SRSF2 genotype: SRSF2 wt/wt), 42.5%; with MOLM14 (SRSF2 genotype: SRSF2 P95H/wt) it was 34.2%; with MOLM14 (SRSF2 genotype: SRSF2 wt/wt), 35.9%. For the same compound, the cell viability in the assay with OCI-AML2 (SRSF2 genotype: P95H/wt) came to 17.8%; in the assay on OCI-AML2 (SRSF2 genotype: wt/wt) it was 25.3%.

As to `CC1(C)[C@@H](OC(=O)CCC(=O)O)CC[C@]2(C)[C@H]3C(=O)C=C4[C@@H]5C[C@@](C)(C(=O)O)CC[C@]5(C)CC[C@@]4(C)[C@]3(C)CC[C@@H]12` [Carbenoxolone disodiuM], the cell viability in the assay on K562 (SRSF2 genotype: SRSF2 P95H/wt) was 95.9% and 92.2%; in the assay with K562 (SRSF2 genotype: SRSF2 wt/wt) it was 88%; in the assay with MARIMO (SRSF2 genotype: SRSF2 P95H/wt), 96.2%; in the assay with MARIMO (SRSF2 genotype: SRSF2 wt/wt), 99%; in the assay with MOLM14 (SRSF2 genotype: SRSF2 P95H/wt) it was 91.8%; with MOLM14 (SRSF2 genotype: SRSF2 wt/wt), 96.7%. In addition, the cell viability with OCI-AML2 (SRSF2 genotype: P95H/wt) came out at 89.3%; in the assay with OCI-AML2 (SRSF2 genotype: wt/wt), 103%.

With `C[C@@H]1O[C@@H](OC[C@H]2O[C@@H](Oc3c(-c4ccc(OCCO)c(OCCO)c4)oc4cc(OCCO)cc(O)c4c3=O)[C@H](O)[C@@H](O)[C@@H]2O)[C@H](O)[C@H](O)[C@H]1O` [Troxerutin], the cell viability is 105% and 90.9% in the assay with K562 (SRSF2 genotype: SRSF2 P95H/wt); 86.2% with K562 (SRSF2 genotype: SRSF2 wt/wt); 78.9% in the assay on MARIMO (SRSF2 genotype: SRSF2 P95H/wt); 92.2% in the assay on MARIMO (SRSF2 genotype: SRSF2 wt/wt); 86.3% in the assay with MOLM14 (SRSF2 genotype: SRSF2 P95H/wt); 91.9% in the assay with MOLM14 (SRSF2 genotype: SRSF2 wt/wt). For the same compound, the cell viability in the assay with OCI-AML2 (SRSF2 genotype: P95H/wt) was determined as 91.5%; in the assay on OCI-AML2 (SRSF2 genotype: wt/wt), 88%.

`O=C1C2=C(CCN(Cc3ccccc3)C2)N2CCN=C2N1Cc1ccc(C(F)(F)F)cc1`: the cell viability is 39% and 40.3% in the assay on K562 (SRSF2 genotype: SRSF2 P95H/wt); 34% with K562 (SRSF2 genotype: SRSF2 wt/wt); 43% with MARIMO (SRSF2 genotype: SRSF2 P95H/wt); 36.9% in the assay on MARIMO (SRSF2 genotype: SRSF2 wt/wt); 31.1% in the assay with MOLM14 (SRSF2 genotype: SRSF2 P95H/wt); 34.1% in the assay with MOLM14 (SRSF2 genotype: SRSF2 wt/wt). In addition, the cell viability in the assay on OCI-AML2 (SRSF2 genotype: P95H/wt) and in the assay on OCI-AML2 (SRSF2 genotype: wt/wt) was 22.3% in each case.

As to `CC1(C)CCCC2(C)C1CCC1(C)OC(=O)CC12` (stereo not given) [Sclareolide (Norambreinolide)], the cell viability is 109% and 97.8% in the assay with K562 (SRSF2 genotype: SRSF2 P95H/wt); 99.8% in the assay with K562 (SRSF2 genotype: SRSF2 wt/wt); 95.2% in the assay on MARIMO (SRSF2 genotype: SRSF2 P95H/wt); 98.7% in the assay with MARIMO (SRSF2 genotype: SRSF2 wt/wt); 101% with MOLM14 (SRSF2 genotype: SRSF2 P95H/wt); 106% with MOLM14 (SRSF2 genotype: SRSF2 wt/wt). For the same compound, the cell viability in the assay on OCI-AML2 (SRSF2 genotype: P95H/wt) was 102%; with OCI-AML2 (SRSF2 genotype: wt/wt), 89.7%.

For the compound `CN(C)C(=S)NN=C(c1ccccn1)c1ccccn1`, the cell viability was 30% and 40.3% in the assay with K562 (SRSF2 genotype: SRSF2 P95H/wt); 30.9% with K562 (SRSF2 genotype: SRSF2 wt/wt); 11.5% with MARIMO (SRSF2 genotype: SRSF2 P95H/wt); 20.1% with MARIMO (SRSF2 genotype: SRSF2 wt/wt); 1.77% in the assay on MOLM14 (SRSF2 genotype: SRSF2 P95H/wt); 0.87% in the assay with MOLM14 (SRSF2 genotype: SRSF2 wt/wt). The cell viability with OCI-AML2 (SRSF2 genotype: P95H/wt) is 10.9%; with OCI-AML2 (SRSF2 genotype: wt/wt), 10.6%.

Take `O=c1cc(-c2ccc(O)cc2)oc2c([C@@H]3OC[C@H](O)[C@H](O)[C@H]3O)c(O)c([C@@H]3O[C@H](CO)[C@@H](O)[C@H](O)[C@H]3O)c(O)c12` [Schaftoside]: the cell viability was 113% and 106% in the assay on K562 (SRSF2 genotype: SRSF2 P95H/wt); 113% in the assay with K562 (SRSF2 genotype: SRSF2 wt/wt); 108% with MARIMO (SRSF2 genotype: SRSF2 P95H/wt); 107% in the assay with MARIMO (SRSF2 genotype: SRSF2 wt/wt); 112% with MOLM14 (SRSF2 genotype: SRSF2 P95H/wt); 105% in the assay on MOLM14 (SRSF2 genotype: SRSF2 wt/wt). Besides, the cell viability was found to be 106% in the assay with OCI-AML2 (SRSF2 genotype: P95H/wt) and 105% with OCI-AML2 (SRSF2 genotype: wt/wt).

Regarding `O=C(O)c1cc(I)ccc1NC(=O)[C@H](Cc1ccccc1)NCc1ccccc1`, the cell viability in the assay with K562 (SRSF2 genotype: SRSF2 P95H/wt) is 102% and 98.6%; with K562 (SRSF2 genotype: SRSF2 wt/wt) it was 101%; with MARIMO (SRSF2 genotype: SRSF2 P95H/wt), 99.9%; with MARIMO (SRSF2 genotype: SRSF2 wt/wt) it was 103%; in the assay on MOLM14 (SRSF2 genotype: SRSF2 P95H/wt) it was 99%; in the assay on MOLM14 (SRSF2 genotype: SRSF2 wt/wt), 101%. Also, the cell viability was found to be 110% in the assay with OCI-AML2 (SRSF2 genotype: P95H/wt) and 119% with OCI-AML2 (SRSF2 genotype: wt/wt).

In the case of `CN(CCOc1ccc(CC2SC(=O)NC2=O)cc1)c1ccccn1` (stereo not given) [Rosiglitazone maleate], the cell viability in the assay with K562 (SRSF2 genotype: SRSF2 P95H/wt) is 98.8% and 97.5%; with K562 (SRSF2 genotype: SRSF2 wt/wt), 96%; in the assay on MARIMO (SRSF2 genotype: SRSF2 P95H/wt), 102%; in the assay with MARIMO (SRSF2 genotype: SRSF2 wt/wt), 110%; in the assay on MOLM14 (SRSF2 genotype: SRSF2 P95H/wt), 101%; in the assay on MOLM14 (SRSF2 genotype: SRSF2 wt/wt) it was 103%. The cell viability in the assay on OCI-AML2 (SRSF2 genotype: P95H/wt) was found to be 91.5%; in the assay on OCI-AML2 (SRSF2 genotype: wt/wt), 107%.

With `CN(C)N(C)C(=O)[C@@]1(Cc2ccccc2)CCCN(C(=O)[C@@H](Cc2c[nH]c3ccccc23)NC(=O)C(C)(C)N)C1` [Anamorelin], the cell viability in the assay on K562 (SRSF2 genotype: SRSF2 P95H/wt) is 82.4% and 78.3%; in the assay on K562 (SRSF2 genotype: SRSF2 wt/wt) it was 80.7%; with MARIMO (SRSF2 genotype: SRSF2 P95H/wt), 70.5%; with MARIMO (SRSF2 genotype: SRSF2 wt/wt), 74.3%; in the assay on MOLM14 (SRSF2 genotype: SRSF2 P95H/wt), 76.5%; in the assay on MOLM14 (SRSF2 genotype: SRSF2 wt/wt), 78.8%. In addition, the cell viability is 69.2% in the assay on OCI-AML2 (SRSF2 genotype: P95H/wt) and 68.2% in the assay with OCI-AML2 (SRSF2 genotype: wt/wt).
